Screen size: about 52,000 compounds; about 4,300 (8.3%) were called active. Only a selection was taken, and actives are over-represented in it overall. Unmarked numbers belong to inactive results. No stated cut-off is given here; in the data, active means survival mostly below about 52% (no sharp cut-off); inactive means mostly above about 56%.

The test system of the experiment is DeltatarO mutant. Nature of the experiment: growth inhibition of S. aureus wild type versus tarO mutant, primary screen, teichoic acid synthesis inhibitors, RN4220, OD600 (AID 463173). Conditions: OD600, 18 h, hits give low values, screened at 18.75 µg/mL (by protocol).
In the case of `COc1cc(NC(=O)C2CCN(c3cnccn3)CC2)cc(OC)c1`, the survival is 79%.

As to `Fc1ccc(NCc2nnc3n2CCCCC3)cc1Cl`, the survival was 102%. Next, `O=C(NCc1ccc2c(c1)OCO2)c1ccc2c(c1)N(Cc1cccc(Cl)c1)C(=O)c1ccccc1S2`: 84%; `COc1cc(OC)c(NC(=O)N2CCCn3nc(C)cc32)cc1Cl`: 47% (active). In the case of `COc1ccc(OCC(=O)OCc2cc(=O)n3nc(C4CC4)sc3n2)cc1`, the survival was 61%. Turning to `CCOC(=O)Cc1c(C(=O)OCC)nnc2c(-c3ccccc3)c(C)nn12`, the survival was 75%. Next, `CCOC(=O)c1cnc(N2CCN(c3cccc(C)c3C)CC2)c2ccccc12`: 77%; `CCOC(=O)c1c(C)[nH]c(CCC(=O)NCc2ccc(F)cc2)c1C`: 89%; `COc1ccc(-c2nc3ccccc3s2)cc1NC(=O)c1ccccc1OC`: 77%.

Take `CCOC(=O)c1ccc(NS(=O)(=O)c2ccc3c(c2)n(C)c(=O)n3C)cc1`: the survival is 96%. `COc1ccc(Nc2nnc(-n3nc(C)cc3C)c3ccccc23)cc1`: the survival is 85%. Turning to `O=C1CC(c2nc3ccccc3[nH]2)CN1c1cccc(Cl)c1` (centres undefined), the survival was 81%.

Consider `CCN(CC)CCOC(=O)c1ccc(Nc2c3c(nc4ccccc24)CCC3)cc1`, for which the survival was 94%. Regarding `CCc1ccc(-n2c(N3CCN(c4ccc(F)cc4)CC3)nc3ccccc3c2=O)cc1`, the survival was 83%.

Consider `CCN(CC)S(=O)(=O)c1nnc(NC(=O)c2ccc(Br)cc2)s1`, for which the survival is 44% (active).

For `CCOCCCNC(=O)C(Cc1ccccc1)NS(=O)(=O)c1ccc2c(c1)c(=O)n(C)c(=O)n2C` (centres undefined), the survival was 88%.

For `CC1CCCCN1Cc1c(O)ccc2c(=O)c(-c3ccccc3Cl)c(C(F)(F)F)oc12` (centres undefined), the survival was 55%.

With `O=C(NCc1ccco1)c1ccc2c(c1)N(Cc1cccc(Cl)c1)C(=O)c1ccccc1S2=O` (centres undefined), the survival was 63%. As to `Cc1cc(Cl)ccc1OCC(=O)N1CCC(c2nc3ccccc3o2)CC1`, the survival was 54%. Then `O=C1c2oc3ccccc3c(=O)c2C(c2cccc(O)c2)N1Cc1ccc(F)cc1` (centres undefined), with 77%; and `O=C(CSc1nc2nccnc2c(=O)n1CCc1c[nH]c2ccccc12)Nc1ccccc1`, with 73%; and `CCOc1ccc(CCNC(=O)c2cccc(-n3c(C)nc4cccnc43)c2)cc1`, with 90%. For `CCOC(=O)c1cc2oc(C)cc2n1CC(=O)NC1CC1`, the survival is 86%. With `CCc1cccc(NC(=O)Cn2nc(-c3cc(C)ccc3C)ccc2=O)c1`, the survival is 34% (active). Next, `CCOC(=O)c1cccc(NC(=O)COc2ccc3c(C)cc(=O)oc3c2)c1`: 70%; `COc1cccc(Nc2nc3ccc(C)cc3nc2-n2nc(C)cc2C)c1`: 88%; `CCc1ccc(NCc2cc3cc4c(cc3n(CC(=O)Nc3ccc(C)cc3)c2=O)OCO4)cc1`: 89%. Next, `CC(C)(C)OC(=O)N1CCC(c2c(C(=O)NCc3ccco3)cnn2-c2ccc(F)cc2F)CC1`: 83%; `Cc1cc(C)cc(NC(=O)CCS(=O)(=O)c2ccc3nc(C)sc3c2)c1`: 50%; `Cc1cc(C)cc(NC(=O)CCCn2c(=O)c3cccn3c3ccccc32)c1`: 59%. Next, `Cc1oc2ncnc(N3CCCCC3)c2c1C(=O)N1CCN(c2ccc(Cl)cc2)CC1`: 60%. Take `COc1ccc(-c2nn(C)c3sc(C(=O)N4CCN(c5cccc(C)c5C)CC4)cc23)cc1OC`: the survival was 75%. Next, `COC(=O)c1cc2sccc2n1Cc1nc(-c2cccc(Br)c2)oc1C`: 70%; `COc1ccc(-c2cc(C(F)F)n3ncc(C(=O)Nc4cc(OC)ccc4OC)c3n2)cc1`: 51% (active); `O=C(c1ccccc1)N1c2nc(-c3ccco3)nn2C2(CCCCC2)[C@@H]2CCCC[C@@H]21`: 62%. Then `Cc1ccc(NC(=O)Cn2c(=O)oc3cc(S(=O)(=O)N4CCCCC4)ccc32)c(C)c1`, with 81%; and `COc1cc(CNCCSc2nnnn2C)ccc1OCc1c(F)cccc1Cl`, with 58%; and `COC(=O)c1cc(NC(=O)Cn2nc(-c3ccccc3)c3c(c2=O)CCCC3)cc(C(=O)OC)c1`, with 24% (active). Then `Cc1c(CCNC(=O)c2ccc(C(C)(C)C)cc2)sc2nc(-c3ccc(F)cc3)nn12`, with 82%; and `CCCCNc1sc(S(=O)(=O)CCC)nc1S(=O)(=O)c1ccc(C)cc1`, with 86%; and `CCOC(=O)c1ccc(N2C(=O)c3[nH]nc(-c4ccc(C)cc4)c3C2c2ccc(O)c(OCC)c2)cc1` (centres undefined), with 87%. Turning to `CCOc1ccc(NC(=O)CSc2oc(-c3cccs3)nc2S(=O)(=O)c2ccc(Cl)cc2)cc1`, the survival is 63%. Next, `Cc1cc(C)c2[nH]c(=O)c(C(c3nnnn3C(C)(C)C)N(CCc3ccc(F)cc3)Cc3ccco3)cc2c1` (centres undefined): 87%; `O=C(CSc1nnc(-c2ccc(Br)cc2)n1-c1ccccc1)c1ccccc1`: 69%. Take `CCCCc1ccc(NC(=O)CSc2nc3ccccc3nc2N2CCOCC2)cc1`: the survival is 30% (active). Next, `Cc1c(C(=O)OCCOc2ccccc2)[nH]c2c1C(=O)CC(c1ccccc1Cl)C2` (centres undefined): 80%. Then `Cc1ccc(CSc2ncccc2C(=O)O)cc1`, with 87%; and `CCCN(C(=O)c1coc(=O)c2ccccc12)c1ccccc1C`, with 56% (active); and `Cc1c(NC(=O)C(C)(C)Oc2ccc(Cl)cc2)cccc1-c1nc2ncccc2o1`, with 19% (active). Then `COc1ccccc1CNC(=O)CCS(=O)(=O)c1ccc2c(c1)CC(C)N2C(=O)C1CC1` (centres undefined), with 8% (active).

As for `COc1cc2nc(NCCc3ccc(Cl)cc3)n3nc(-c4ccccc4)nc3c2cc1OC`, the survival was 51%. Then `CCOC(=O)CSc1nc2ccccc2c(=O)n1-c1cccc(C)c1`, with 31% (active).

As for `O=C(c1cccn1-c1nnc(N2CCCC2)s1)N1CCN(c2ccccc2)CC1`, the survival is 25% (active). Next, `O=C(NCc1ccc(Cl)cc1)c1cnc2sc(N3CCOCC3)nn2c1=O`: 52% (active); `Cc1ccc2c(c1)-c1onc(C(=O)N3CCN(c4ccc(Cl)cc4)CC3)c1CO2`: 63%; `CCOC(=O)c1c(NC(=O)c2noc3c2CC(C(C)(C)C)CC3)sc2c1CCCC2` (centres undefined): 66%. `N#CCNC(=O)c1cccc(I)c1`: the survival is 89%. Next, `CCN1CCCC1CNCC(=O)NC1(C)C2CCC(C2)C1(C)C` (centres undefined): 100%.

Regarding `CCN1C(=O)C2(c3ccccc31)c1c(oc3ccc(F)cc3c1=O)C(=O)N2CCCOC` (centres undefined), the survival is 64%.
